Source: PubChem (National Center for Advancing Translational Sciences (NCATS))
Anesthetic bind – qHTS Assay for Identification of Novel General Anesthetics; Ferritin light chain (Equus caballus), P02791; apoferritin/1-aminoanthracene competitive binding, fluorescence; Potency, µM (highest dose often 77.5 µM), without a hit: at the highest dose activity change, negative = displacement, hits mostly inhibitors; hit rate 0.074% among 350,000; AID 485281, 2010; further: nearly all actives have a fitted effect of over 20% in size
Target sequence (P02791 2-175 limits assumed): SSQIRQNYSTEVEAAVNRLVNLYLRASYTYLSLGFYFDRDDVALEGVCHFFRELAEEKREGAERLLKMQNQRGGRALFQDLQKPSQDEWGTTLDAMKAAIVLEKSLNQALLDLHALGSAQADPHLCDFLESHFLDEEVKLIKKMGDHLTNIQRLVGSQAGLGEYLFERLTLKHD
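Steps: apoferritin (10 uM) was premixed with half-saturated 1-AMA in PBS, compounds were pin-transferred, plates stood 10 min at room temperature, fluorescence was read at 380/535 nm, and curves were fitted with a Hill equation.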
TrxR1 substrate – qHTS Assay for Substrates of Mammalian Selenoprotein Thioredoxin Reductase 1 (TrxR1): qHTS. Potency, µM (titrated, usually from 114 µM), for inactives: at the top dose activity change, negative = substrate turnover. hit rate 0.01% among 390,000. purified TrxR1 substrate turnover, NADPH consumption readout. Thioredoxin reductase 1, cytoplasmic (Rattus norvegicus), O89049. AID 588456, 2011; further: nearly all actives have a fitted effect of over 50% in size
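Rat TrxR1, dispensed at 90 nM, was prereduced with 400 uM NADPH (final) for 5 min at ~22 deg C, then incubated with compound 15 min before 400 uM selenite. A first-read NADPH fluorescence drop versus no-compound background flagged substrates.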
TrxR1 inh – qHTS Assay for Inhibitors of Mammalian Selenoprotein Thioredoxin Reductase 1 (TrxR1): qHTS; Thioredoxin reductase 1, cytoplasmic (Rattus norvegicus), O89049; recombinant rTrxR1, NADPH fluorescence consumption, selenite substrate; Potency, µM (highest dose often 114 µM), for the others: top-dose activity change, negative = inhibition, hits mostly inhibitors; hit rate 1% among 390,000; AID 588453, 2011; further: nearly all actives have a fitted effect of over 65% in size
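Rat TrxR1 (90 nM in the dispensed reagent) was pre-reduced with 400 uM NADPH for 5 min at room temperature, then incubated with compound for 15 min. After 400 uM selenite was added, NADPH fluorescence (Ex 340/Em 450 nm) was followed for 8 min.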
mIDH1 inhibitor – qHTS for Inhibitors of mutant isocitrate dehydrogenase 1 (IDH1): qHTS; Isocitrate dehydrogenase [NADP] cytoplasmic (Homo sapiens), O75874; IDH1-R132H enzyme, NADPH consumption, diaphorase/resazurin fluorescence; Potency, µM (titrated, usually from 76.6 µM), inactives show at the top dose activity change, negative = inhibition, most hits filed as inhibitors; hit rate 0.093% among 390,000; further: nearly all actives have a fitted effect of over 65% in size
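IDH1-R132H (0.5 ug/mL) preincubated 30 min with compound, then NADPH (0.016 mM) and alpha-KG (2 mM) added; 80 min at RT, pH 7.5. Remaining NADPH coupled via diaphorase/resazurin to fluorescence (540/590 nm); concentration-response curves normalized to no-enzyme control.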
GALK inh – qHTS Assay for Inhibitors of Human Galactokinase (GALK); P51570; Purified GALK, Kinase-Glo residual ATP luminescence; Potency, µM (top dose mostly 57.5 µM), for inactives: at the highest dose activity change, negative = inhibition, usual class: inhibitors; hit rate 0.007% among 270,000; AID 1868, 2009
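Luminescence from leftover ATP (Ultra-Glo luciferase/luciferin) served as read-out after a 1 h room-temperature reaction of 5 nM GALK with 35 uM ATP and 100 uM galactose.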
PKM2 act – qHTS Assay for Activators of Human Muscle isoform 2 Pyruvate Kinase; Pyruvate kinase PKM (Homo sapiens), P14618; purified PKM2, Kinase-Glo ATP luminescence, activation; response scale: 0% is enzyme alone, no compound; Potency, µM (series often up to 57.5 µM), inactives show at the highest dose activation, usual class: activators; hit rate 0.34% among 260,000; AID 1631, 2009; further: nearly all actives have a fitted effect of over 55% in size
Target sequence (P14618 whole entry, looked up, canonical isoform): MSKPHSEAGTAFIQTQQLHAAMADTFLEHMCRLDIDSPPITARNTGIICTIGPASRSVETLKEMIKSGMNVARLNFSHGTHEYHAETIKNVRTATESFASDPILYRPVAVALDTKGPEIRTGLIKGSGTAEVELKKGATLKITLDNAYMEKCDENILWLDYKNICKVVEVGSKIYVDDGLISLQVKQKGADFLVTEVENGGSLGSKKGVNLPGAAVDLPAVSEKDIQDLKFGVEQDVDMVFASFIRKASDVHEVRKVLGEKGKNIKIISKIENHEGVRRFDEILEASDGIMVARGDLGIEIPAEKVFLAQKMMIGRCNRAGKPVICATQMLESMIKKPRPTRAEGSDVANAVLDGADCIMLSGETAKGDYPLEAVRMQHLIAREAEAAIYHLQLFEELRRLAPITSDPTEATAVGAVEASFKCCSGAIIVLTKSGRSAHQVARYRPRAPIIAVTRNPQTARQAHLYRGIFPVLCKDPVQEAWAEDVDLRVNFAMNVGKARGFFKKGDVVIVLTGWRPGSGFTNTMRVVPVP
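Purified hPK-M2 (>95%) run at intermediate activity with 0.1 mM ADP and 0.5 mM PEP in 50 mM imidazole pH 7.2, KCl, MgCl2; 1 h room temperature. ATP formed read by Kinase-Glo luminescence; normalized to uninhibited and no-enzyme controls.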
The depositor's hits bear a star; ? = inconclusive; / = no result given; [ ] = dose if it differs, or a comment. Sampled rows, rich in hits. Any-hit rate of the full collection: about 1.3%. The call rests on the fitted dose curve; in most records, active means well fitted curve in the direction sought with a large enough effect; inconclusive means small, poorly fitted or top-dose-only effect, or another doubt; inactive means no such curve, though single readings can be large; an effect the other way counts as inactive or inconclusive. On the % scale 0 is the no-effect control and ±100 the full control effect; potency means the concentration at half of the fitted maximal effect.

SMILES	Anesthetic bind	TrxR1 substrate	TrxR1 inh	mIDH1 inhibitor	GALK inh	PKM2 act
O=C(CSc1n[nH]c(-c2cccs2)n1)N1CCN(S(=O)(=O)c2ccccc2)CC1	?	4%	4%	-4%	-5%	25µM*
CN(C)c1ccc(/C=C2\C=Cc3ccccc32)cc1N	/	3%	-2%	/	/	/
COc1ccc(C(=O)NCC(c2cccnc2)N2CCc3ccccc3C2)cc1OC (configuration not stated)	-21%	-3%	7%	0%	/	/
COc1ccc(NC(=O)c2ccccc2OCC(=O)Nc2ccc(Br)cc2)cc1	/	5%	13%	/	/	/
CN1CCN(C(c2ccc(Cl)cc2Cl)c2sc3nc(-c4ccco4)nn3c2O)CC1 (configuration not stated)	-5%	1%[57.1 µM]	12%[57.1 µM]	1%	/	/
CCOC(=O)C1=C(Cc2ccc(F)cc2)C(=O)c2ccccc2C1=O	?	-22%	6.3µM*	19%	0%	24%
c1ccc(CSc2ncnc3c2cnn3Cc2ccccc2)cc1	?	2%	7%	3%	1%	5µM*
CCc1ccccc1NC(=O)CN(C)Cc1c(O)ccc2ccccc12	-1%	6%	40µM*	7%	14%	16%
Cc1ccc(-c2nc3ccccc3n2C)o1	?	40%	22µM*	7%	10%	-71%
COc1ccc(CNC(=O)C2=CCN(S(=O)(=O)c3ccc(C)cc3)CC2)cc1	-18%	-1%	15%	0%	5%	14µM*
Cc1cc(=O)oc2cc(OC(=O)c3nn(C(C)C)c(=O)c4ccccc34)ccc12	312%	658%	25µM*	3%	-3%	-2%
Cn1ncc2c(Nc3ccc(O)cc3)nc(Cl)nc21	1%	2%	8%	9%	6%	0%
CC(=O)OCCCNc1cc(SCc2ccco2)c2nonc2c1[N+](=O)[O-]	-13%	-17%	2.5µM*	-3%	1%	?
CCOC(=O)c1cc(OC(=O)c2cc(Cl)ccc2OC)n(-c2ccccc2)n1	-6%	7%	28%	1%	/	/
Cc1cc(S(=O)(=O)Nc2ccc3c(c2)COC3=O)ccc1F	-12%	-10%[57.1 µM]	28%[57.1 µM]	6%	-2%	11µM*
N#Cc1c([N+](=O)[O-])cc([N+](=O)[O-])cc1S(=O)(=O)Cc1ccccc1	/	?	0.71µM*	8%	/	/
Cc1cccc(C)c1-n1ncc(C(=O)N2CCN(c3ccccc3)CC2)c1C1CCN(C(=O)OC(C)(C)C)CC1	-10%	-1%	10%	-6%	/	/
CCOC(=O)c1c(C)[nH]c(C)c1C(=O)COC(=O)/C=C/c1ccc(OC)cc1	/	-10%	0%	6%	/	/
O=C(NCc1ccco1)C(c1ccco1)N(Cc1cccs1)C(=O)Cn1nnc2ccccc21 (configuration not stated)	-22%	-10%	-35%	1%	-1%	15%
COc1ccc(-n2c(Cc3ccccc3)nnc2SCc2nc(-c3cccs3)no2)cc1	-1%	-5%	21%	13%	/	/
COc1ccc(-c2nc(NC(=O)c3ccco3)sc2C)cc1	/	/	/	2%	/	/
Cc1cc(C)c2c(c1)C1C=CCC1C(c1ccc(S(=O)(=O)N3CCOCC3)cc1)N2 (configuration not stated)	?	-3%	13%	3%	6%	5%
Cc1cc[n+](CCC2CCCCC2)cc1	/	7%	21%	/	/	/
COc1ccc(C(=O)Nc2cc3c(cc2N2CCCCC2)n(C)c(=O)n3C)cc1OC	4%	-4%	16%	46µM*	-2%	/
Cc1cc(C)nc(-n2nc(C)c3c2N(Cc2ccccc2C)C(=O)CC3c2ccc(Cl)cc2)n1 (configuration not stated)	-1%	-8%	19%	-10%	/	/
SMILES	Anesthetic bind	TrxR1 substrate	TrxR1 inh	mIDH1 inhibitor	GALK inh	PKM2 act
O=C(CCN1CCN(c2ccc([N+](=O)[O-])cc2)CC1)c1ccc(Cl)cc1	-3%	-9%	7.1µM*	0%	/	/
O=C(Nc1cccc(NC(=O)c2ccc(Br)o2)n1)c1ccc(Br)o1	-8%	8%	32µM*	12%	1%	16%
Cc1ccc(-c2nnc(Nc3ccc(O)cc3)c3ccccc23)cc1S(=O)(=O)NCC1CCCO1 (configuration not stated)	-10%	-1%	11%	1%	/	/
CCN(CC)CCNC(=O)c1[nH]c2ccccc2c1Sc1ccc(Cl)cc1	-2%	9%	18%	22%	/	/
CC(C)(C)NC(=O)c1nn2c(C(F)(F)F)cc(-c3ccccc3)nc2c1Br	-4%	-1%	33%[2.29 µM]	6%	3%	-1%
COC(=O)[C@@H]1[C@H]2SC(C)(C)[C@H](C(=O)OC)N2C(=O)N1Cc1cc2ccccc2n1S(=O)(=O)c1ccccc1	/	-8%	12%	/	/	/
CCN(CC)/[N+]([O-])=N/OCOC(=O)c1ccccc1OC(C)=O	/	3%	14%	/	/	/
O=C(O)c1ccccc1NS(=O)(=O)c1ccc(NNC(=S)Nc2ccc(OC(F)F)cc2)c([N+](=O)[O-])c1	-17%	-17%	50µM*	-13%	0%	-30%
O=C(C=Cc1cccnc1)c1ccccc1	/	-7%	28µM*	1%	/	/
COc1ccc(-c2csc3ncnc(N4CCN(C(=O)c5ccco5)CC4)c23)cc1	/	9%	56µM*	11%	/	/
CCn1cc(C(=O)Nc2cccc(Cl)c2)c2cc(OC)c(OC)cc2c1=O	-22%	4%	18%	3%	/	/
C[C@@H]1[C@H](c2ccccc2)OCCS(=O)(=O)N1Cc1ccccc1Br	/	1%	28%	/	/	/
CCC(=O)N1c2ccccc2CC1C(=O)NCCc1ccc(OC)cc1OC (configuration not stated)	-19%	2%[57.1 µM]	9%[57.1 µM]	-17%	/	/
COc1cc2c(C#CCCO)c(-c3ccsc3)oc(=O)c2cc1OC	/	19%[57.1 µM]	-14%[57.1 µM]	-9%	/	/
O=C(c1ccc(-c2ccc([N+](=O)[O-])cc2)o1)N1CCCC(C(F)(F)F)C1 (configuration not stated)	/	-12%	?	5%	/	/
O=C1[C@H](Cc2ccccc2)NC/C=C\C[C@H](c2ccc(Cl)cc2)N1Cc1ccc(Cl)cc1	/	-11%	-14%	/	/	/
Cc1ccc(CNC(=O)CSc2ccsc2[N+](=O)[O-])cc1	-14%	-11%	50µM*	-4%	6%	-1%
